Assay outcomes (PubChem BioAssay)
Only some compounds are listed: those with a hit (about 2% of all), similar ones and a draw of the others.
CHT PAM = allosteric activators of human choline transporter CHT; AID 488977; hit rate 0.49% among 310,000; B-score at 10 µM; CHT-expressing cells, membrane potential dye, choline EC20; stronger effect = higher value; LV-AA mutant CHT in HEK293 cells;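 active = initial fluorescence not abnormally high and integrated response B-score, plate-corrected, over 3 SD above library mean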
Target sequence (Q9GZV3 whole entry, looked up): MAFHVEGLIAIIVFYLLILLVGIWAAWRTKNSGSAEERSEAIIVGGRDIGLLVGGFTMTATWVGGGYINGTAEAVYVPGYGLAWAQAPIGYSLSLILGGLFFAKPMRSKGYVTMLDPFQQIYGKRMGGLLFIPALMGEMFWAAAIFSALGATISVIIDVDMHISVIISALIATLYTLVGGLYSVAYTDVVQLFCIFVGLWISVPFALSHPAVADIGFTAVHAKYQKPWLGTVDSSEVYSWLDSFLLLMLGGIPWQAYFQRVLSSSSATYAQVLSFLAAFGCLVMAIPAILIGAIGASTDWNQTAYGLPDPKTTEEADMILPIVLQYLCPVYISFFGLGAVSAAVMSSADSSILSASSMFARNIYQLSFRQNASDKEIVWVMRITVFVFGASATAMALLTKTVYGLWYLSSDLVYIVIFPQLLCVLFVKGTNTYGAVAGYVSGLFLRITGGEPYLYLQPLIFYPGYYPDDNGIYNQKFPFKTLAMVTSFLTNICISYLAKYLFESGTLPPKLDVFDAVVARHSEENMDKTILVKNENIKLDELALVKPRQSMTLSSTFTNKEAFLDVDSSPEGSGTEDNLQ
Kir21 inh = blocks the mouse Kir2.1 inward-rectifier potassium channel | B-score at 10 µM | P35561 | hit rate 0.85% among 310,000 | AID 1672 | HEK293-Kir2.1, FluxOR thallium flux fluorescence; stronger effect = lower value;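 active = fluorescence ratio B-score at or below minus 3 SD of library scores, with starting-brightness B-score within 2 SD, cut at about -4.2 in these data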;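 also: channel flux triggered by added potassium and thallium sulfate stimulus; B-score of peak minus minimum fluorescence over baseline after thallium stimulus; more negative B-score means stronger Kir2.1 block with less thallium influx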
H9c2 TAG inh = inhibitors of triacylglycerol accumulation; hit rate 0.66% among 230,000; H9c2 cells, Nile Red lipid (TAG) fluorescence; cells loaded with 200 µM oleic acid; inhibition, % at 12.5 µM;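 active = pattern-corrected inhibition of lipid staining of at least 50% with the nuclear-stain viability signal not falling by more than 50%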;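 also: 0% = DMSO wells and 100% = triacsin C control wells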
CHT block = human CHT choline transport inhibition; Q9GZV3; CHT-expressing cells, membrane potential dye, choline response; stronger effect = lower value; B-score at 10 µM; hit rate 0.86% among 310,000; AID 488975;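 active = B-score over 3 SD under the library average, and starting fluorescence ratio not unusually high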;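 also: choline stimulus applied at its EC90 after an EC20 pre-addition; B-score computed on integrated fluorescence ratio after choline addition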
CHT inh conf = confirmation of human choline transporter CHT inhibitors; shares compounds with CHT block; CHT-expressing cells, choline membrane potential dye; LV-to-AA substituted CHT, HEK293 cells; CHT activity remaining % of control (stronger effect = lower value), % at 10 µM; hit rate 70% among 2,400;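 active = choline transporter activity left, mean of duplicates at 10 µM, below buffer-only control mean minus 3 SD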;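 also: depolarization triggered by choline at its EC90 following an EC20 pre-addition; 0% = hemicholinium-3 full block and 100% = buffer-only control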
HEK293 MPD ctr = counter-screen for CHT inhibitors: effect in parental HEK293 cells. shares compounds with CHT block. membrane potential dye, choline response; active = decrease or increase beyond buffer ±3SD. membrane potential ratio readout (active if shifted either direction beyond buffer ±3SD; no single direction) at 10 µM. hit rate 4% among 2,400;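 also: parental cells lack the transporter so any hit is non-specific; ratio is peak minus trough fluorescence over baseline after EC90 choline challenge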
The depositor's hits bear a star; i = inactive; x = not tested or not shown.

SMILES | CHT PAM | Kir21 inh | H9c2 TAG inh | CHT block | CHT inh conf | HEK293 MPD ctr
O=C(NC(=S)NCc1ccc(Cl)cc1)c1ccco1 | x | x | 8.0 | x | x | x
CC1CCCCC1NC(=O)c1cccc(S(=O)(=O)N2CCN(C)CC2)c1 (configuration not stated) | i | 0.54 | 3.8 | -11.6* | 2.1%* | i
CC(CCc1ccc(O)cc1)NCc1ccc(Br)cc1 (configuration not stated) | i | -0.98 | x | -5.14* | i | i
CC1CCCCC1NC(=O)c1ccc(S(=O)(=O)N2CCCC2)cc1 (configuration not stated) | i | 0.27 | 18.6 | -5.36* | 7.2%* | i
Cc1cccc(N=Cc2cc(Br)cc(Cl)c2O)c1 | i | -0.97 | x | -7.83* | 57.0%* | i
C=Cn1cc[n+](CC(=O)c2ccc(Br)cc2)c1 | i | 0.92 | x | -6.75* | 30.4%* | i
O=C(O)c1cccc2c1/C(=N/Nc1ccc([N+](=O)[O-])cc1[N+](=O)[O-])c1ccccc1-2 | i | -1.25 | x | -6.19* | 69.1%* | i
O=C(Oc1cccc(C(=S)N2CCCCC2)c1)c1ccccc1 | i | -0.37 | -6.5 | i | x | x
N=c1c2c(n(Cc3ccc(F)cc3)c3c1CCC3)CCCC2 | i | 0.58 | -30.9 | i | x | x
CCc1cc([N+](=O)[O-])cc(CC)c1N | i | 0.08 | -3.2 | -5.89* | 39.7%* | i
Cc1ccc(SCC(=O)OCC(=O)N(C)CC(=O)Nc2ccccc2Cl)cc1C | i | 0.42 | -10.9 | i | x | x
O=S(=O)(c1cc(O)ccc1O)c1cccc2c(S(=O)(=O)c3cc(O)ccc3O)cccc12 | i | 0.01 | 2.3 | i | x | x
N#C/C(C(N)=O)=c1/ccc2c(c1)N1C3=C(CCCC3)CC3CCCCC31N=2 (configuration not stated) | i | 1.13 | x | -14.5* | 22.8%* | i
CCOC(=O)C1CCN(c2c(NCCC(C)C)c(=O)c2=O)CC1 | i | -0.06 | -10.0 | -6.43* | i | i
Clc1ccc(OCc2nc(-c3ccncc3)no2)c(Br)c1 | i | 1.33 | -7.7 | i | x | x
CCC(C)(C)C1CCC(NC(=O)N2CCN(c3ccccc3O)CC2)CC1 (configuration not stated) | i | -1.16 | x | i | x | x
CC(C)c1cc(O)c(-c2ccccc2)c(=O)n1-c1ccc(Cl)cc1 | i | -0.69 | -11.8 | -5.01* | i | i
CCN(C[C@H]1N[C@@](C)(C(=O)OC)[C@H]2C(=O)N(Cc3ccccc3)C(=O)[C@@H]12)C(=O)Nc1ccc(Cl)cc1 | x | x | 0.9 | x | x | x
O=C(Cc1ccc(Cl)cc1)NCCCNC(=O)c1cccnc1 | i | -0.01 | x | i | x | x
CCOc1ccc(NC(=O)Cn2nc(-c3ccccc3Cl)n(CC)c2=S)cc1 | i | 0.36 | x | i | i | i
O=C(Nc1cccnc1Cl)C1CCCN(c2ncnc3c2nc2n3CCCCC2)C1 (configuration not stated) | i | 2.05 | x | i | x | x
CC(SCC(=O)O)c1nc2ccccc2[nH]1 (configuration not stated) | i | -2.04 | 7.6 | -5.71* | i | i
Cc1c(C(=O)Nc2ccc(S(=O)(=O)NCC3CCCO3)cc2)cccc1[N+](=O)[O-] (configuration not stated) | i | 0.91 | 3.6 | -5.17* | 41.3%* | i
CCC1CN(C(=O)N2CCC(C(=O)NCCc3ccccc3)CC2)c2ccccc2O1 (configuration not stated) | i | -1.33 | x | i | x | x
CC(Oc1ccccc1)C(=O)N1CCC2(CC1)Oc1ccc(Cl)cc1C(=O)C21CC(c2ccccc2)=NO1 (configuration not stated) | i | 1.69 | x | i | x | x
SMILES | CHT PAM | Kir21 inh | H9c2 TAG inh | CHT block | CHT inh conf | HEK293 MPD ctr
O=[N+]([O-])c1ccc(SCCO)nc1SCCO | i | 1.01 | 1.9 | i | x | x
CC1CCN(C(=O)CSCC(=O)Nc2nc(-c3cccs3)cs2)CC1 | i | -1.4 | 9.9 | -5.26* | i | i
O=[N+]([O-])c1cc(Br)c(O)c(/C=N/Nc2nnnn2-c2cccc3ccccc23)c1 | i | -1.72 | x | -9.24* | 33.2%* | i
Cc1ccc2c(c1)N(CCCC(=O)NCC1COc3ccccc3O1)C(=O)CO2 (configuration not stated) | i | -1.71 | x | -8.86* | 20.6%* | i
Nc1nn2cc(-c3ccccc3)nc2c2ccccc12 | i | 0.07 | 11.8 | i | x | x
O=C1c2ccccc2C(=O)N1CCCCSc1nnc2c(Cl)cc(Cl)cn12 | i | -1.99 | -9.4 | -5.39* | i | i
Cc1ccc2c(c1)c(CC(=O)Nc1ccc(C)c(F)c1)c(C(=O)O)n2C | i | 0.67 | x | -5.4* | 63.3%* | i
Cc1ccccc1NC(=O)c1ccc(C)c(S(=O)(=O)NCc2cccnc2)c1 | i | -0.79 | 0.4 | -7.2* | 27.0%* | i
CN(Cc1ccn[nH]1)C(=O)C1CCC(=O)N(Cc2cccc(C(F)(F)F)c2)C1 (configuration not stated) | i | -0.05 | x | i | x | x
CCCC(=O)Nc1ccc2oc(-c3cccnc3)nc2c1 | i | 0.97 | 13.5 | i | x | x
Cc1ccc(N(C)C(=O)CC(C)S(=O)(=O)c2ccc3c(c2)NC(=O)CO3)cc1 (configuration not stated) | i | -0.06 | x | -5.73* | i | i
Cc1ccc(-c2nnn(CC(=O)N(CCN3CCOCC3)C(C(=O)NC(C)(C)C)c3ccco3)n2)cc1 (configuration not stated) | i | 0.42 | -3.6 | -6.21* | 23.8%* | -10.3*
CCOC(=O)Nc1ccc2nc(N3CCCCCC3)sc2c1 | i | 4.15 | x | i | x | x
CC(=O)c1cccc(NC(=O)c2ccoc2C)c1 | i | 1.29 | 12.2 | i | x | x
CCOc1cc(/C=N/NC(=O)c2ccc(CN3CCOCC3)cc2)ccc1OC | i | 0 | -0.9 | -9* | i | i
CSc1nnc(-c2sccc2OCc2ccccc2)n1C | i | -2.78 | x | -7.27* | 54.8%* | -9.55*
Nc1nc(NCC2CCCO2)nc(Nc2cccc(F)c2)c1[N+](=O)[O-] (configuration not stated) | i | -1.59 | -6.4 | i | x | x
Cc1cccn2c(=O)c(C=O)c(N3CCCCCC3)nc12 | i | 0.12 | x | -6.4* | i | i
CC1=C(C(=O)NC(C)C)C2(CCC(C)CC2)OC1=O (configuration not stated) | i | -0.09 | 2.6 | -6.24* | 65.7%* | i
CCN(CC)S(=O)(=O)c1ccc2oc(C(=O)NCCCN3CCOCC3)c(C)c2c1 | i | -0.69 | x | i | x | x
O=C(Nc1ccccc1)N1CCN(Cc2ccc(Cl)cc2)CC1 | i | 1.17 | x | i | x | x
CN(C)C(=O)N1CCN(S(=O)(=O)c2ccc3ccccc3c2)CC1 | i | -1 | x | -6.67* | 5.6%* | i
Cc1csc(NC(=O)CCN2C(=O)c3ccccc3S2(=O)=O)n1 | i | 2.53 | x | -5.93* | 69.3%* | i
